The values below come from PubChem BioAssay.

Experiment [1] is described as follows: hESC survival regulators, cell-based (AID 493140).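 Note: cells exposed to compounds for four days before counting.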 The note with it: human embryonic stem cell survival screen; stronger effect = higher value.
A short description of experiment [2]: liver-stage malaria parasite growth inhibition, primary screen, cell-based, HepG2, luciferase luminescence, HepG2 viability (AID 624349; in the data active = parasite load remaining mostly below about 12%, no sharp cut-off; inactive = mostly above about 10%;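 note: 100% = mean of DMSO negative control wells on the same plate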). The note with it: P. berghei liver stage in HepG2, luciferase luminescence, concentration not given here; parasite load remaining: stronger effect = lower value; viability: measured here: HepG2 viability without parasites.
Experiment [3] is described as follows: Cy5 fluorescence interference with SSB-bound oligo, artefact control for HCV NS3 helicase inhibitor project, biochemical, NIH Clinical Collection, E. coli SSB (AID 743268).
Experiment [4] has as its system Hepatitis C virus NS3 helicase. The experiment in a line: HCV NS3 helicase inhibitors, primary screen, biochemical, fluorescence polarization, NIH Clinical Collection (AID 743270). As to conditions: NS3 helicase binding to Cy5-dT15 DNA, stronger effect = higher value, concentration not given here. For orientation: Fluorescence polarisation rises when a labelled molecule tumbles more slowly, as on binding a larger partner.

Experiment [5] concerns the target Single-stranded DNA-binding protein (Escherichia coli (strain K12)) (UniProt P0AGE0). The experiment in a line: E. coli SSB displacement from DNA, counter-screen for HCV NS3 helicase inhibitor project, biochemical, fluorescence polarization, NIH Clinical Collection (AID 743271; in the data active = inhibition above about 28%). The note with it: stronger effect = higher value, concentration not given here. On the technique in general: Counterscreens check selectivity or assay interference.

A short description of experiment [6]: fluorescence interference in NS3h assay format, artefact control for HCV NS3 helicase inhibitor project, biochemical, NIH Clinical Collection (AID 743272).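 Note: HCV NS3 helicase with a Cy5 labelled single stranded DNA probe.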 The note with it: fluorescence interference counterscreen, stronger effect = lower value.
Experiment [7] in a line: viability rescue of complex I mutant cybrids, primary screen, cell-based, galactose medium, ATP luminescence (AID 1645843;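 active = z-score of at least 1.8 in each of two replicates, scored against plate mean and spread of sample wells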;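 note: positive z means more ATP and so rescue of galactose-driven cybrid death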). The note with it: complex I mutant cybrid cells, 72 h, stronger effect = higher value.
For a further experiment, the system named is F380Y/beta1. Nature of the experiment: modulators of BK channel variants, profiling panel, selectivity assay, cell-based, U2OS BacMam, thallium flux, beta subunits (AID 1259406;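 active = thallium flux through the channel raised or lowered by more than 3 SD from vehicle-only wells, actives on both sides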;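 note: initial slope of Thallos dye fluorescence rise after thallium is added; log ratio against the mean of 0.3% DMSO vehicle wells on the same plate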). As to conditions: at 30 µM.
The subject of another experiment is F380Y/beta4. The description is as above. The note with it: at 30 µM.
For a further experiment, the system named is R275C/beta4. The description is as above. The note with it: at 30 µM.
In a further experiment the test system is R275C/Slo1WT/beta2. Described as above. As to conditions: at 30 µM.
The nature of experiment [8]: polyglutamine-triggered caspase-3 activation inhibitors, cell-based (AID 1583). As to conditions: polyglutamine-induced caspase-3 activation, cell assay; stronger effect = higher value;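 tested at 10 µM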.
Experiment [9] can be described thus: suppressors of polyQ aggregation in yeast, 75Q-TubU reporter (AID 1593). As to conditions: Yeast 75Q polyglutamine aggregation reporter.
Experiment [10] in a line: rescue of polyQ-huntingtin neuronal dysfunction in worms, whole organism, C. elegans mechanosensory neurons, N-terminal huntingtin (AID 1599). The note with it: touch response, stronger effect = higher value.
Experiment [11] can be described thus: inhibitors of mitochondrial cytochrome c release, biochemical, purified mitochondria (AID 1603).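 Note: mouse liver mitochondria challenged with calcium chloride; signal normalized to the plate average as 100%.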 As to conditions: stronger effect = lower value.
A short description of experiment [12]: inhibitors of polyQ protein aggregation (AID 1604). As to conditions: polyglutamine-induced protein aggregation inhibition assay; stronger effect = higher value; tested at 2.5 µM.
Experiment [13] can be described thus: enhancers of glutamate uptake in motor neurons, MN-1 cell line (AID 1612).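 Note: tested at 1 µM final; 0% = mean of DMSO vehicle wells on each plate; positive means more glutamate uptake than control and negative means less.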 As to conditions: MN-1 motor neuron cells, stronger effect = higher value.
Experiment [14] in a line: suppressors of polyglutamine aggregation in yeast, 75Q-TubH (AID 1616). As to conditions: S. cerevisiae 75Q-TubH polyglutamine aggregation suppression; stronger effect = higher value.
Experiment [15] can be described thus: modulation of C. elegans fzo-1 (AID 1259413).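 Note: fzo-1 mutant C. elegans worms in liquid wells.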 As to conditions: C. elegans fzo-1 modulator screen, mean read-out; stronger effect = higher value.

Each structure is given as a SMILES string. Values joined by “and” are separate entries in the source; they are usually repeats but may differ in a detail not shown here. Identical values can stand only once. For some assays here: Entries with a potency or affinity are not part of this list. Active and inactive are the calls of the source. Unless noted, the rule behind the calls is not given here.

By viability is commonly meant a read-out of living cells in per cent, often relative to untreated cells. The inhibition is the change of the read-out against control, counted positive when it falls. As for `CC(=O)O[C@]1(C(C)=O)CC[C@H]2[C@@H]3C=C(C)C4=CC(=O)CC[C@]4(C)[C@H]3CC[C@@]21C`, the survival in experiment [1] is 3.08 (inactive). Moreover, the parasite load remaining in experiment [2] is 111% (inactive) and 60.7% (inactive) and 27.2% (inactive). In experiment [2], the viability is 93.3% and 69.6% and 81%. In addition, the results for the fluorescence ratio in [3] and in experiment [6] were 1.01 (inactive) and 0.98 (inactive), respectively. For the same compound, the inhibition in [4] is 3.56% (inactive); in experiment [5], 3.75% (inactive). Moreover, the z-score in experiment [7] is 0.025 (inactive). Moreover, the log fold change Tl+ flux in the experiment with F380Y/beta1 is 0.018 (inactive); in the experiment with F380Y/beta4 it was -0.0433 (inactive); in the experiment on R275C/beta4, -0.0116 (inactive); with R275C/Slo1WT/beta2 it was 0.0254 (inactive).

With `CC(=O)S[C@@H]1CC2=CC(=O)CC[C@]2(C)[C@H]2CC[C@@]3(C)[C@@H](CC[C@@]34CCC(=O)O4)[C@H]12`, the survival in experiment [1] was 17.9 (inactive). Further, the figures for the fluorescence ratio in experiment [3] and in experiment [6] were 0.99 (inactive) and 0.9 (inactive), respectively. Further, the inhibition is -3.18% (inactive) in experiment [4] and -0.48% (inactive) in experiment [5]. Besides, in [7], the z-score was -0.25 (inactive) and 0.65 (inactive). Moreover, the log fold change Tl+ flux was 0.0461 (inactive) in the experiment with F380Y/beta1, -0.0243 (inactive) with F380Y/beta4, 0.0567 (inactive) with R275C/beta4 and 0.0564 (inactive) with R275C/Slo1WT/beta2.

`CC1(C)O[C@@H]2C[C@H]3[C@@H]4C[C@H](F)C5=CC(=O)C=C[C@]5(C)[C@H]4[C@@H](O)C[C@]3(C)[C@]2(C(=O)CO)O1`: the survival in [1] is 3 (inactive). In experiment [2], the parasite load remaining was 33.4% (inactive) and 143% (inactive). Moreover, the viability in experiment [2] was 88.6% and 103%. Also, the fluorescence ratio in experiment [3] was 1.07 (inactive); in experiment [6], 0.99 (inactive). Further, the results for the inhibition in experiment [4] and in [5] were -0.45% (inactive) and -1.24% (inactive), respectively. In addition, the z-score in [7] was -1.48 (inactive). The log fold change Tl+ flux is 0.017 (inactive) with F380Y/beta1, -0.0612 (inactive) with F380Y/beta4, 0.0291 (inactive) in the experiment on R275C/beta4 and 0.0322 (inactive) with R275C/Slo1WT/beta2.

As for `CC1(C)O[C@@H]2C[C@H]3[C@@H]4CCC5=CC(=O)C=C[C@]5(C)[C@@]4(F)[C@@H](O)C[C@]3(C)[C@]2(C(=O)CO)O1`, the parasite load remaining in [2] was 89.9% (inactive). In addition, in experiment [2], the viability was found to be 87.8%. The fluorescence ratio in experiment [3] and in experiment [6] was 0.99 (inactive) each time. The inhibition was -0.45% (inactive) in experiment [4] and 4.1% (inactive) in experiment [5]. Further, in experiment [7], the z-score was 0.21 (inactive). The log fold change Tl+ flux with F380Y/beta1 is 0.0642 (inactive); in the experiment on F380Y/beta4 it was 0.0499 (inactive); in the experiment with R275C/beta4, -0.0125 (inactive); in the experiment with R275C/Slo1WT/beta2, -0.102 (inactive).

On to `CNCCCC12CCC(c3ccccc31)c1ccccc12`, for which the results for the inhibition in [8], in [4] and in experiment [5] were -14.8%, -1.98% (inactive) and -1.64% (inactive), respectively. For the same compound, the score in [9] turned out to be 1.5. The rescue above control in experiment [10] stood at 28.8. For the same compound, in [11], the cytochrome c release ratio came to 1.86. Besides, in experiment [12], the inhibition of aggregation stood at 26.4%. The glutamate uptake change in experiment [13] is 22.4%. In experiment [14], this compound displayed an aggregation suppression score of 1.14. The survival in experiment [1] is 0.833 (inactive). For the same compound, the fluorescence ratio in experiment [3] is 0.97 (inactive); in experiment [6], 0.83 (inactive). Moreover, the mean signal in [15] was 255 (inactive).

`OCCN(CCO)c1nc(N2CCCCC2)c2nc(N(CCO)CCO)nc(N3CCCCC3)c2n1`: the inhibition in experiment [8] was -102%; in experiment [4] it was 2.27% (inactive); in experiment [5], 5.62% (inactive). Besides, the score in experiment [9] amounted to 1.27. The same compound came in with a rescue above control in [10] of 18.2. Also, the cytochrome c release ratio in experiment [11] is 1.1. The inhibition of aggregation in [12] turned out to be 79.2%. In addition, in experiment [13], the glutamate uptake change came to 32%. The aggregation suppression score in [14] worked out at 1.33. Also, the survival in experiment [1] was 34.4 (inactive). In addition, the fluorescence ratio in experiment [3] was 0.96 (inactive); in experiment [6], 0.85 (inactive). Further, the mean signal in experiment [15] is 298 (inactive).

In the case of `C=CCCCCCCCCC(=O)O`, in [2], the parasite load remaining is 49.2% (inactive) and the viability was 96.2%.

`O=c1n(CCCN2CCN(c3cccc(Cl)c3)CC2)nc2ccccn12`: the values for the inhibition in experiment [8], in experiment [4] and in experiment [5] were 17.6%, -6.73% (inactive) and -2.41% (inactive), respectively. The score in [9] is 1.36. This compound also showed a rescue above control in experiment [10] of 8.41. The cytochrome c release ratio in experiment [11] is 1.04. In addition, in [12], the inhibition of aggregation was -2.89%. In experiment [13], the glutamate uptake change came to 4.27%. In addition, the aggregation suppression score in [14] is 1.27. In experiment [1], the survival was 27.2 (inactive). Further, the fluorescence ratio in [3] is 1.01 (inactive); in experiment [6] it was 0.97 (inactive). For the same compound, the mean signal in [15] was 242 (inactive). The z-score in experiment [7] is -0.33 (inactive) and 0.63 (inactive).

For `Nc1nc2ccc(OC(F)(F)F)cc2s1`, in [1], the survival is 22.5 (inactive). For the same compound, the fluorescence ratio in [3] is 0.95 (inactive); in experiment [6], 0.87 (inactive). Also, the inhibition in experiment [4] was -5.94% (inactive); in experiment [5] it was -0.87% (inactive). For the same compound, the mean signal in experiment [15] is 260 (inactive).

Turning to `CCn1cc(C(=O)O)c(=O)c2cc(F)c(N3CCNCC3)cc21`, the inhibition in experiment [8] is -2.25%. Moreover, the score in experiment [9] was 0.92. The rescue above control in [10] was found to be 3.5. Moreover, in experiment [11], the cytochrome c release ratio was 0.95. In [12], the inhibition of aggregation came to 52.4%. In addition, the glutamate uptake change in experiment [13] is -6.97%. In addition, the aggregation suppression score in experiment [14] came out at 1.19. In experiment [1], the survival is 20.2 (inactive). The mean signal in experiment [15] is 207 (inactive). Besides, the z-score in experiment [7] is 0.67 (inactive).

As to `C[C@]12C=CC(=O)C=C1CC[C@@H]1[C@@H]2[C@@H](O)C[C@@]2(C)[C@H]1CC[C@]2(O)C(=O)CO`, the survival in experiment [1] was 15.8 (inactive). Also, the fluorescence ratio was 1.02 (inactive) in experiment [3] and 0.96 (inactive) in [6]. Further, the inhibition in [4] was -1.36% (inactive); in experiment [5], 0.29% (inactive). Besides, the z-score in experiment [7] is -0.29 (inactive) and 0.46 (inactive). The log fold change Tl+ flux in the experiment with F380Y/beta1 was 0.00512 (inactive); with F380Y/beta4, 0.023 (inactive); in the experiment on R275C/beta4 it was -0.0125 (inactive); with R275C/Slo1WT/beta2 it was -0.0471 (inactive).

As to `CCCCc1oc2ccccc2c1C(=O)c1cc(I)c(OCCN(CC)CC)c(I)c1`, the inhibition in [8] was 18.6%; in experiment [4], -1.97% (inactive); in experiment [5], 1.97% (inactive). In [9], the score is -1.49. In addition, the rescue above control in experiment [10] amounted to 0.17. In addition, the cytochrome c release ratio in [11] stood at 0.79. Also, the inhibition of aggregation in experiment [12] stood at 28.8%. Moreover, the glutamate uptake change in [13] is 11.2%. This compound also showed an aggregation suppression score in [14] of -0.303. Also, the survival in [1] is 3.5 (inactive). Moreover, the values for the fluorescence ratio in [3] and in [6] were 0.96 (inactive) and 0.95 (inactive), respectively. Moreover, the mean signal in experiment [15] is 244 (inactive). In addition, the z-score in experiment [7] is -1.52 (inactive) and -1.44 (inactive) and -1.87 (inactive).

`COc1ccc2c(c1)c(CC(=O)O)c(C)n2C(=O)c1ccc(Cl)cc1`: the inhibition is 24.4% in experiment [8], -3.56% (inactive) in [4] and -2.41% (inactive) in experiment [5]. The compound also displayed a score in [9] of -1.46. The compound further came in with a rescue above control in experiment [10] of -5.76. Also, in [11], the cytochrome c release ratio is 0.82. The inhibition of aggregation in [12] was -6.06%. The glutamate uptake change in [13] stood at 7.33%. Besides, the aggregation suppression score in experiment [14] was 0.0101. Further, the survival in [1] was 13.2 (inactive). For the same compound, the fluorescence ratio in experiment [3] is 1.02 (inactive); in experiment [6], 1.01 (inactive). Also, the mean signal in [15] is 244 (inactive).
